Gal4-VP16 FLuc: counter-screen for ROR gamma inhibitors: Gal4-VP16 reporter | Potency, µM (highest dose often 53.6 µM), most hits filed as inhibitors | Drosophila S2 Gal4-VP16 UAS-luciferase, luminescence, 20 h | actives 3.5% (n = 310,000);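 further: Gal4-VP16 expression switched on by copper sulfate through the metallothionein promoter; nearly all actives have a fitted effect of over 50% in size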
Giardia killer: Giardia lamblia killing | activity change, % at 7.66 µM, hits read low | actives 0.15% (n = 340,000) | Giardia lamblia trophozoite viability; in the data active means activity change below about -80%; inconclusive means between about -30% and that limit;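 further: parasites exposed to compound for two days anaerobically before the ATP read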
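Killing of trophozoites was scored by loss of ATP luminescence after a 48 hrs anaerobic exposure to compounds at 37 deg C, using 100 cells per well.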
p53 reactivator: restores transcriptional activity of mutant p53; H1299 p53-A138V BP100-luciferase reporter, luminescence, 24 h; Potency, µM (series often up to 92.2 µM), actives largely listed as activators; actives 0.063% (n = 320,000); further: nearly all actives have a fitted effect of over 45% in size
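p53-null H1299 cells stably carrying temperature-sensitive p53-A138V and a BP100-luciferase reporter were pinned with compounds (4-point, 1:5 series) and held 24 hrs at 37 deg C. Luminescence was read 10 min after detection reagent.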
RORgamma inh: blocks mouse ROR gamma transcriptional activity. AID 2551. Drosophila S2 Gal4-RORgamma UAS-luciferase reporter, 20 h. actives 5.4% (n = 310,000). P51450. Potency, µM (titrated, usually from 53.6 µM), hits mostly inhibitors; further: nearly all actives have a fitted effect of over 60% in size
Target sequence (P51450 whole entry, looked up, the tested form may be a part): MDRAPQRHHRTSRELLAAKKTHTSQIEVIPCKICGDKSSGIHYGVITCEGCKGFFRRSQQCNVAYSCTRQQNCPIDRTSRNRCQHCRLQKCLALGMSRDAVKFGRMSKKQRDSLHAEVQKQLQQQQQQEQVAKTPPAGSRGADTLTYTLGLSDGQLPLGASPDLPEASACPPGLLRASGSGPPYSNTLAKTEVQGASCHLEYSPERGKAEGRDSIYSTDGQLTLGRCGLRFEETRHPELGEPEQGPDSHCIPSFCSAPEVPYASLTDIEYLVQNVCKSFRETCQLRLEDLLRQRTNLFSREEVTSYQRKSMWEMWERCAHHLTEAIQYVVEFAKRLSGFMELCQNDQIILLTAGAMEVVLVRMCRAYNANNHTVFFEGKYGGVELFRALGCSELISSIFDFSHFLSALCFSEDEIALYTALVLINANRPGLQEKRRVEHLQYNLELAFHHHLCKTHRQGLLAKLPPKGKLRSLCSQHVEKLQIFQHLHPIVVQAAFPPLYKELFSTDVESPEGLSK
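Luciferase reporter read in Schneider cells carrying Gal4-RORγ (mouse) and UAS-Photinus luciferase; cells given compound 1 h before 700 uM copper sulfate induction, then incubated 20 h at ambient temperature.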
BRCA1 expr act: increases BRCA1 expression. Potency, µM (series often up to 46.1 µM), actives largely listed as activators. MCF7-BRCA1-FFLuc reporter, luminescence, 48 h; response scale: scaled: vehicle 0%, 10 µM genistein 100%. actives 1.1% (n = 380,000); further: nearly all actives have a fitted effect of over 80% in size
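MCF7-BRCA1-FFLuc, 2000 cells/well; 2 h attach, 37 °C/5% CO2; compound 48 h; luciferase substrate 15 min; luminescence end-point. Norm. to genistein 10 microM max activation and DMSO; concentration-response curves fitted.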
ELG1 repair inh: ELG1-dependent DNA repair inhibition. HEK293T ELG1-luciferase reporter, luminescence, 16 h; DNA damage induced by 5-fluorouridine. Potency, µM (titrated, usually from 46.1 µM), most hits filed as inhibitors. actives 2.3% (n = 330,000); further: nearly all actives have a fitted effect of over 55% in size
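Step one: seed 2,000 cells per well. Step two: pin-transfer compound or DMSO alongside 5-fluorouridine. Step three: incubate 16 hr, 37 °C, 5% CO2. Step four: add ONE-Glo, wait 30 min, read luminescence.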
Numbers stand for hits; - = inactive; ? = inconclusive; . = no result shown; [ ] = another dose, or the depositor's remark. This is a sample that favours compounds with a hit; in the whole collection about 7.6% have one here. Unless noted, the call rests on the fitted dose curve; in most records, active means well fitted curve in the direction sought with a large enough effect; inconclusive means small, poorly fitted or top-dose-only effect, or another doubt; inactive means no such curve, though single readings can be large; an effect the other way counts as inactive or inconclusive.

SMILES	Gal4-VP16 FLuc	Giardia killer	p53 reactivator	RORgamma inh	BRCA1 expr act	ELG1 repair inh
CCC(C)(C)c1ccc(OCCCC[n+]2cccc(C)c2C)c(C(C)(C)CC)c1	11µM	-	-	?	-	2.6µM
COc1ccc(C(=O)O/N=C(\C)c2cnccn2)cc1	-	-	-	-	-	-
COC(=O)[C@H](Cc1ccccc1)NC(=O)O[C@@H]1C(=O)c2cc(OC)ccc2O[C@H]1c1ccc(OC)c(Br)c1	-	.	-	-	.	2.91µM
CCOc1ccc(/C=N/NC(=O)c2ccc(Cn3cc([N+](=O)[O-])cn3)o2)cc1	-	-	.	-	-	.
COC(=O)c1cccc(Nc2nc(-c3cccnc3)nc3ccccc23)c1	-	-	-	-	-	7.3µM
Cc1cc(C(F)F)n2nc(C(=O)Nc3cccc(Cl)c3C)nc2n1	.	.	.	.	-	.
O=C(Nc1ccc2c(c1)OCO2)c1ccc2sc([C@H]3C[C@H](O)[C@@H](CO)O3)nc2c1	.	.	.	.	8.9µM	.
CCCCCn1c(SCc2ccncc2)nc2cc(C(=O)NCc3ccco3)ccc2c1=O	-	-	-	?	-	6.51µM
CCOC(=O)c1c(C)[nH]c(C=Nc2ccc(OC)cc2)c1O	-	-	?	?	6.3µM	?
COc1ccccc1-c1c(C)nn2c(NCCN3CCCC3)cc(C)nc12	7.1µM	-	-	6.3µM	-	-
CC[C@H](C)[C@H](NC(=O)[C@@H](NC(=O)CNC(=O)[C@@H](N)CC(C)C)[C@@H](C)O)C(=O)N1CCC[C@H]1C(=O)NCC(=O)O	-	.	.	-	.	.
Cc1[nH]n(-c2nc(-c3ccccc3F)cc(=O)[nH]2)c(=O)c1CCO	-	?	-	10µM	-	-
S=c1[nH]cc(Cc2ccccc2)s1	?	-	-	13µM	-	-
CCOC(=O)C1CCN(C(=O)CCS(=O)(=O)c2ccc3c(c2)n(C)c(=O)c(=O)n3C)CC1	-	-	.	-	-	-
O=C(Nc1ccn(Cc2ccccc2)n1)c1ccc(F)cc1	-	-	-	-	?	?
Cc1sc(NC(=O)CSc2nnnn2C)c(C#N)c1C	-	-	-	-	-	-
Cc1ccc(C(=O)NC(=S)Nc2cc(C(F)(F)F)ccc2Cl)cc1	-	-	-	10µM	-	-
COc1ccc(C=O)cc1CN1CCCN(Cc2ccc(Cl)cc2)S1(=O)=O	-	-	-	-	-	-
O=C(Cc1ccc(Cl)cc1)Nc1ccccc1N1CCN(C(=O)c2ccccc2)CC1	-	-	-	-	-	?
O=C(COC(=O)c1cn(-c2ccccc2)nc1-c1ccccc1)Nc1ncc(Cl)cc1Cl	-	-	-	-	-	-
COC(=O)c1sccc1NC(=O)CC1C(=O)NCCN1C(=O)Nc1ccc(OCc2ccccc2)cc1 (centres undefined)	-	-	-	-	-	12µM
O=C(C1CCCN(S(=O)(=O)c2ccc(F)cc2)C1)N(Cc1cccs1)C1CC1 (centres undefined)	-	-	-	?	-	11.6µM
Cc1cc(NC(=O)c2cccs2)ncc1NC(=O)c1cccc(F)c1	?	-	-	-	-	?
COc1ccc(C(=O)NCCCNc2nc3cc(C)cc(C)c3cc2C#N)cc1	.	.	.	.	-	.
CC1(C)Cc2ccccc2-c2nnnn21	-	-	-	-	-	-
SMILES	Gal4-VP16 FLuc	Giardia killer	p53 reactivator	RORgamma inh	BRCA1 expr act	ELG1 repair inh
Cc1cc2c(cc1C)N[C@]1(C[C@H]3CCCC(=O)N4CC[C@@H](C1)[C@@H]34)C(=NC(C)(C)CC(C)(C)C)N2	.	-	.	.	-	.
CCc1cccc(C)c1NC(=S)NCc1ccc2c(c1)cc(C)n2C	7.9µM	-	-	5.6µM	-	-
Cc1nc(C#N)c(N/N=C/c2cccc(Cl)c2)o1	-	?	?	-	22µM	?
Oc1ccc(-c2nnc(SCc3ccccc3)o2)cc1	?	-	.	-	10µM	?
Cc1cccc(-n2cc(CN(C)Cc3nccn3C)c(-c3cccc(F)c3)n2)c1	?	-	-	5.62µM	-	?
CN1N=C(C(=O)NC2CCCc3c2cnn3-c2ccc(F)cc2F)CCC1=O (centres undefined)	?	-	-	?	-	-
S=c1nc(-c2csc3c2CCCC3)[nH][nH]1	11µM	-	-	4µM	-	-
O=C(CSc1ccc(F)cc1)NC1CCCCC1	-	-	-	-	11µM	?
Cc1cccc(/C=C2\Sc3ccc(C(=O)NCC4CCCO4)cc3N(C)C2=O)c1 (centres undefined)	-	-	-	-	-	?
CC1=C(C(=O)Nc2ccccc2)C(c2ccco2)C(C#N)=C(SCC(=O)OC(C)C)N1 (centres undefined)	-	-	-	-	-	?
COc1ccc(NC(=S)NCc2cccs2)cc1	?	-	-	4µM	-	-
COc1cc2c(cc1OC)C(C(=O)N1CCN(c3ccccn3)CC1)C(c1cccs1)N(C)C2=O (centres undefined)	-	-	-	-	-	-
COc1ccc(CCNC(=O)C2=CC=CN3CCS(=O)(=O)N=C23)cc1	.	-	-	.	-	-
COc1ccc(S(=O)(=O)N(C)C)cc1NS(=O)(=O)c1ccc(F)c(F)c1F	12.6µM	-	-	4.47µM	-	-
O=C(NC(=S)Nc1ccccc1O)c1ccc(-c2ccc(Cl)cc2)o1	7.9µM	-	-	3.2µM	-	-
COC(=O)C1=C(C)N(c2cc(C)cc(C)c2)/C(=C/c2ccc(O)cc2)C1=O	?	-	-	?	-	?
COc1ccc(-n2c(-c3ccc(Br)cc3)c[n+]3c2CCc2ccccc2-3)cc1	6.31µM	-	-	-	-	?
CN(C)c1ccc2c(c1)OC(N)=C(C#N)C2c1cccc(F)c1 (centres undefined)	-	-	-	-	?	-
O=C(O)CCNC(=O)c1ccc(N=Nc2ccc(O)c(C(=O)O)c2)cc1	-	.	.	-[10 µM]	.	.
O=C(Nc1nc2ccccc2[nH]1)c1cccs1	13µM	-	-	5µM	-	?
O=C(Nc1nc2c(F)cc(F)cc2s1)C1CCN(C(=O)c2ccc(F)cc2)CC1	.	-	?	.	-	?
O=C(COC(=O)Cn1cnc2ccccc21)Nc1ccc2c(c1)C(=O)c1ccccc1C2=O	-	-	?	-[10 µM]	8.9µM	?
COC(=O)C1=NN(C(=O)c2ccccc2)C(C)(O)C1 (centres undefined)	-	-	-	-	-	?
Cc1cn([C@H]2C[C@H](O)[C@@H](CCC(=O)NCC3CCCO3)O2)c(=O)[nH]c1=O (some centres undefined)	.	.	.	.	-	.
Cc1nc2nc(SCc3nc4ccccc4[nH]3)[nH]c2cc1Br	-	-	-	-	-	-
SMILES	Gal4-VP16 FLuc	Giardia killer	p53 reactivator	RORgamma inh	BRCA1 expr act	ELG1 repair inh
COC(=O)CC1Oc2cc3oc4c(c3cc2O1)C(=O)CC(C)(C)C4 (centres undefined)	?	.	.	5.01µM	.	.
COc1ccc(N(C)C(=O)c2cc3c(s2)-c2ccccc2OC3)c(OC)c1	-	-	-	-	-	?
CC(C)C(C(=O)NC1=NCCS1)c1ccc(Cl)cc1 (centres undefined)	?	-	-	4.5µM	-	-
Cc1ccc(/C=N/NC(=O)c2ccccc2OCc2ccc(F)cc2)o1	-	-	-	-	-	18.4µM
COc1cccc(/C=N/n2cnc3ccccc32)c1OC	?	-	?	-	?	?
COc1ccccc1NC(=S)NNC(=O)c1nn(C)c(C)c1Cl	-	-	-	-	-	-
O=[N+]([O-])c1ccc(/C=N/Nc2ccc3ccccc3c2)o1	-	?	.	-	-	?
Cc1ccc(-c2nc3ccc(NS(=O)(=O)c4ccccc4)cc3[nH]2)o1	-	-	-	-	?	?

From PubChem BioAssay
